According to publication PMC11006913:

Each sequence was assayed against T1, NKX2-6 (Homo sapiens, UniProt A6NCS4 118-204, R150C) (assay: PBM; 200 nM protein, PBS). Details: dsDNA, one strand shown.
T1 sequence: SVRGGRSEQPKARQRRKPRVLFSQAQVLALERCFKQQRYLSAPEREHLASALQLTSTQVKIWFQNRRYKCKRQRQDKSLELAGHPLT

Sequence	binding signal
CCCCGTTC	9.42 upbm affinity estimate (log intensity, higher = more binding, comparable within an allelic series)
ACCCGGCA	9.55 upbm affinity estimate (log intensity, higher = more binding, comparable within an allelic series)
CGGGCGGA	9.09 upbm affinity estimate (log intensity, higher = more binding, comparable within an allelic series)
AAGCCACG	9.49 upbm affinity estimate (log intensity, higher = more binding, comparable within an allelic series)
CATGCCGG	9.42 upbm affinity estimate (log intensity, higher = more binding, comparable within an allelic series)
AATCCGCC	9.75 upbm affinity estimate (log intensity, higher = more binding, comparable within an allelic series)
AACGGGAC	9.62 upbm affinity estimate (log intensity, higher = more binding, comparable within an allelic series)
ACCGTGGA	9.56 upbm affinity estimate (log intensity, higher = more binding, comparable within an allelic series)
AGGCACCC	9.55 upbm affinity estimate (log intensity, higher = more binding, comparable within an allelic series)
TCACTCAA	10.9 upbm affinity estimate (log intensity, higher = more binding, comparable within an allelic series)
CAGACGCC	9.62 upbm affinity estimate (log intensity, higher = more binding, comparable within an allelic series)
CCCCCATC	9.53 upbm affinity estimate (log intensity, higher = more binding, comparable within an allelic series)
CGCTCACC	9.46 upbm affinity estimate (log intensity, higher = more binding, comparable within an allelic series)
GAGTCTGC	9.64 upbm affinity estimate (log intensity, higher = more binding, comparable within an allelic series)
AGAGTGGA	11 upbm affinity estimate (log intensity, higher = more binding, comparable within an allelic series)
CCCCAACC	9.37 upbm affinity estimate (log intensity, higher = more binding, comparable within an allelic series)
GCCGTGAA	9.62 upbm affinity estimate (log intensity, higher = more binding, comparable within an allelic series)
CCCGCACA	9.66 upbm affinity estimate (log intensity, higher = more binding, comparable within an allelic series)
CTGACCCC	9.6 upbm affinity estimate (log intensity, higher = more binding, comparable within an allelic series)
CTCTTGAC	11.2 upbm affinity estimate (log intensity, higher = more binding, comparable within an allelic series)

Sequence	binding signal
AAGCCCCC	9.33 upbm affinity estimate (log intensity, higher = more binding, comparable within an allelic series)
ACAGGGGG	9.27 upbm affinity estimate (log intensity, higher = more binding, comparable within an allelic series)
GGGGAACC	9.63 upbm affinity estimate (log intensity, higher = more binding, comparable within an allelic series)
CAGCCCTG	9.44 upbm affinity estimate (log intensity, higher = more binding, comparable within an allelic series)
CCCGCCGA	9.28 upbm affinity estimate (log intensity, higher = more binding, comparable within an allelic series)
CAAAGTGC	11 upbm affinity estimate (log intensity, higher = more binding, comparable within an allelic series)
CACAGGCG	9.43 upbm affinity estimate (log intensity, higher = more binding, comparable within an allelic series)
GGCATCCC	9.47 upbm affinity estimate (log intensity, higher = more binding, comparable within an allelic series)
AACCGCCC	9.72 upbm affinity estimate (log intensity, higher = more binding, comparable within an allelic series)
AAGAAGTG	11.2 upbm affinity estimate (log intensity, higher = more binding, comparable within an allelic series)
CGCCCCGC	9.59 upbm affinity estimate (log intensity, higher = more binding, comparable within an allelic series)
CACGCCAG	9.43 upbm affinity estimate (log intensity, higher = more binding, comparable within an allelic series)
CGCCTACA	9.72 upbm affinity estimate (log intensity, higher = more binding, comparable within an allelic series)
ATACTTGG	10.8 upbm affinity estimate (log intensity, higher = more binding, comparable within an allelic series)
CAAGTGGA	11.6 upbm affinity estimate (log intensity, higher = more binding, comparable within an allelic series)
AAAGTGAG	10.8 upbm affinity estimate (log intensity, higher = more binding, comparable within an allelic series)
GATCCGAC	9.56 upbm affinity estimate (log intensity, higher = more binding, comparable within an allelic series)
AGAGTGGC	10.9 upbm affinity estimate (log intensity, higher = more binding, comparable within an allelic series)
CTACCGGC	9.49 upbm affinity estimate (log intensity, higher = more binding, comparable within an allelic series)
ATCACCCG	9.63 upbm affinity estimate (log intensity, higher = more binding, comparable within an allelic series)
